This is an account of results in PubChem BioAssay (NCI).

About 83,000 compounds went through this panel and 20% of them were active in at least one assay; those are over-represented in the sample as a whole.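 Treatment: one concentration, 48 hours, 96-well format. Scoring: percent growth, with anything below 10 considered active.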 Values without a mark were called inactive. Active and inactive are the calls of the source.

Among the test systems are SK-MEL-2 melanoma; EKVX NSCLC; SN12C renal; UO-31 renal; TK-10 renal; ACHN renal; CAKI-1 renal; A498 renal; CCRF-CEM leukemia; MOLT-4 leukemia.
What all share (experiment): NCI-60 one-dose screen, 48 h (100 = growth as untreated, 0 = no growth, -100 = all killed)
Settings in all cases: 10 µM unless noted

For the compound `CC(C)=CC(=O)OCC(=O)O[C@@H]1C[C@]2(C(C)C)O[C@@]1(C)[C@@H]1CC[C@@H](C)[C@H]1[C@@H]2OC(=O)/C=C/c1ccccc1`, the growth with SK-MEL-2 melanoma is 89%; with EKVX NSCLC, 84.1%; in the assay on SN12C renal, 39.8%; in the assay on UO-31 renal, -64.7% (active); in the assay on TK-10 renal, 95.5%; with ACHN renal, 4.57% (active). The growth with CAKI-1 renal is 12.8%; in the assay on A498 renal it was -79.2% (active); with CCRF-CEM leukemia, 78.4%; in the assay on MOLT-4 leukemia, 79.1%.
In the case of `O=C1c2c(c3c4ccccc4[nH]c3c3ccc4ccccc4c23)C(=O)N1CCN1CCOCC1`, the growth with SK-MEL-2 melanoma was 69.9%; with EKVX NSCLC, 61.8%; in the assay with SN12C renal it was 30.2%; in the assay with UO-31 renal it was 27.6%; with TK-10 renal it was 71.2%; in the assay with ACHN renal, 15.3%. The growth in the assay on CAKI-1 renal was 32.8%; with A498 renal, 61.4%; in the assay on CCRF-CEM leukemia it was 10.9%; in the assay on MOLT-4 leukemia, 6.38% (active).
On to `Nc1ncnc2c1c(-c1cccc(Cl)c1)nn2CC(=O)N1CCOCC1`, for which the growth in the assay on SK-MEL-2 melanoma was 106%; in the assay with EKVX NSCLC, 104%; with SN12C renal it was 100%; with UO-31 renal, 80.7%; in the assay on TK-10 renal, 97%; with ACHN renal, 95.6%. The growth in the assay on CAKI-1 renal was 91.8%; with A498 renal it was 118%; with CCRF-CEM leukemia it was 102%; in the assay on MOLT-4 leukemia, 110%.
`C#CCOc1cccc(Nc2ncnc3ccc(NC(=O)C=C)cc23)c1`: the growth is 55% in the assay on SK-MEL-2 melanoma; 32% in the assay with EKVX NSCLC; 29.7% in the assay with SN12C renal; 9.91% (active) in the assay with UO-31 renal; -8.81% (active) with TK-10 renal; 14.9% with ACHN renal. The growth is 10.2% with CAKI-1 renal, 33.5% in the assay with A498 renal, 25.1% in the assay on CCRF-CEM leukemia and 59.8% in the assay on MOLT-4 leukemia.
In the case of `N#CC1=C(c2ccccc2)Nc2c(c(-c3ccc(Cl)cc3)nn2-c2ccccc2)C12C(=O)Nc1ccc(Cl)cc12` (stereo not given), the growth is 94.8% in the assay on SK-MEL-2 melanoma; 61.6% with EKVX NSCLC; 84.9% in the assay with SN12C renal; 47.8% in the assay with UO-31 renal; 73.7% in the assay with TK-10 renal; 80.6% in the assay with ACHN renal. Moreover, the growth was 44.5% in the assay on CAKI-1 renal, 69% in the assay with A498 renal, 61.4% in the assay on CCRF-CEM leukemia and 52.5% in the assay with MOLT-4 leukemia.
On to `COC(=O)[C@@H](CCCCNC(=O)[C@]12CCC(C)(C)C[C@@H]1C1=CC[C@@H]3[C@@]4(C)C/C(=C/c5ccco5)C(=O)C(C)(C)[C@@H]4CC[C@@]3(C)[C@]1(C)CC2)NC(=O)[C@]12CCC(C)(C)C[C@@H]1C1=CC[C@@H]3[C@@]4(C)C/C(=C/c5ccco5)C(=O)C(C)(C)[C@@H]4CC[C@@]3(C)[C@]1(C)CC2`, for which the growth with SK-MEL-2 melanoma was 108%; in the assay with EKVX NSCLC, 105%; with SN12C renal it was 98.7%; with UO-31 renal, 79.2%; in the assay with TK-10 renal it was 102%; in the assay with ACHN renal it was 107%. The growth in the assay on CAKI-1 renal was 98.5%; with A498 renal it was 116%; in the assay on CCRF-CEM leukemia it was 99.3%; in the assay with MOLT-4 leukemia it was 97%.
For the compound `CCOC(=O)c1cc2c(n1C)-c1nc(NC(C)=O)sc1CCC2`, the growth in the assay with SK-MEL-2 melanoma is 89.9%; with EKVX NSCLC, 60.7%; in the assay with SN12C renal it was 81.9%; in the assay with UO-31 renal it was 43.2%; with TK-10 renal, 138%; in the assay on ACHN renal, 86.7%. For the same compound, the growth in the assay on CAKI-1 renal is 76.4%; with A498 renal it was 53.2%; in the assay on CCRF-CEM leukemia it was 73.8%; in the assay on MOLT-4 leukemia it was 81.6%.
Turning to `C#CCOC(=O)/C=C/c1cn(-c2ccccc2)nc1-c1ccc(OC)cc1`, the growth with SK-MEL-2 melanoma is 90.4%; in the assay on EKVX NSCLC, 93.4%; in the assay with SN12C renal, 77.3%; in the assay on UO-31 renal, 54%; in the assay on TK-10 renal, 91.6%; in the assay on ACHN renal, 77%. In addition, the growth in the assay on CAKI-1 renal is 67.6%; with A498 renal, 81.7%; in the assay on CCRF-CEM leukemia, 97.5%; with MOLT-4 leukemia, 75.8%.
`COC(=O)[C@]1(C)CCC[C@]2(C)[C@H]3C[C@H]4C(C(C)C)=C[C@]3(CC[C@H]21)[C@@H]1C(=O)CC[C@H](OCCC#N)[C@@H]14`: the growth in the assay with SK-MEL-2 melanoma is 86.6%; with EKVX NSCLC, 57.1%; with SN12C renal, 93.5%; in the assay on UO-31 renal it was 71.1%; with TK-10 renal it was 94.8%; in the assay on ACHN renal, 87.5%. Besides, the growth is 68% with CAKI-1 renal, 105% in the assay on A498 renal, 81.5% with CCRF-CEM leukemia and 48.6% in the assay with MOLT-4 leukemia.
With `N#Cc1nc(-c2ccc(F)cc2)oc1S(=O)(=O)N1CCCCC1`, the growth with SK-MEL-2 melanoma is 81.1%; with EKVX NSCLC, 98.5%; in the assay on SN12C renal, 80.2%; in the assay with UO-31 renal it was 84.8%; in the assay on TK-10 renal it was -69.8% (active); in the assay on ACHN renal, 3.58% (active). Also, the growth in the assay with CAKI-1 renal was 91%; in the assay with A498 renal, 112%; in the assay on CCRF-CEM leukemia, 1.84% (active); in the assay with MOLT-4 leukemia, -6.66% (active).
`CC(C)Cn1cnc2c(=O)[nH]c(N)nc21`: the growth with SK-MEL-2 melanoma was 87.9%; with EKVX NSCLC it was 101%; in the assay with SN12C renal, 98.9%; in the assay with UO-31 renal it was 94.4%; in the assay on TK-10 renal, 88.6%; in the assay on ACHN renal, 106%. Further, the growth in the assay with CAKI-1 renal was 95.4%; in the assay on A498 renal, 94.1%; in the assay with CCRF-CEM leukemia, 107%; in the assay with MOLT-4 leukemia, 92.4%.
Consider `CC(=O)N1N=C(c2ccc(C(F)(F)F)c(F)c2)CC1c1[nH]c(C)c(C(=O)NCC(F)(F)F)c1C` (stereo not given), for which the growth is 106% with SK-MEL-2 melanoma; 88.4% in the assay on EKVX NSCLC; 50.1% with SN12C renal; 26% with UO-31 renal; 68.5% with TK-10 renal; 18.7% in the assay with ACHN renal. The growth with CAKI-1 renal was 58.7%; with A498 renal, 54.9%; in the assay with CCRF-CEM leukemia, 90%; in the assay with MOLT-4 leukemia it was 82.6%.
